Assays:
[1] = biological target: T1, CDK9/cyclin T1 (Homo sapiens) (UniProt O60563+P50750); conditions: at 1 µM
[2] = biological target: T1, CDK9/cyclin T1 (Homo sapiens); conditions: at 10 µM
[3] = biological target: T2, Serine/threonine-protein kinase Chk1 (Homo sapiens) (UniProt O14757); conditions: at 1 µM
T2 sequence (whole entry): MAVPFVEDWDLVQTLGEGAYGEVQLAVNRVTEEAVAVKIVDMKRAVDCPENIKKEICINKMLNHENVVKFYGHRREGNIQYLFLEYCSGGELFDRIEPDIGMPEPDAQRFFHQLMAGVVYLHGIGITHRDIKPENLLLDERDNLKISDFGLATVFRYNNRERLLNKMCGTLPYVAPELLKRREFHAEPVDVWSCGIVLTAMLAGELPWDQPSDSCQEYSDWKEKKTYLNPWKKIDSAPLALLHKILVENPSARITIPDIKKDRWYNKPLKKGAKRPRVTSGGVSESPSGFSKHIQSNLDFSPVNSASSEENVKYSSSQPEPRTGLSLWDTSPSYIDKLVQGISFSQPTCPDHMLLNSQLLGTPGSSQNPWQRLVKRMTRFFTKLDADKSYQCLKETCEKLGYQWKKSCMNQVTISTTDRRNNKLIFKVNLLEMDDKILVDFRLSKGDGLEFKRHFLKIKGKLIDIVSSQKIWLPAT

[4] = biological target: T2, Serine/threonine-protein kinase Chk1 (Homo sapiens); conditions: at 10 µM
[5] = biological target: Serine/threonine-protein kinase Chk2 (Homo sapiens) (UniProt O96017); conditions: at 1 µM
Sequence of Serine/threonine-protein kinase Chk2 (Homo sapiens) (O96017 whole entry, canonical isoform): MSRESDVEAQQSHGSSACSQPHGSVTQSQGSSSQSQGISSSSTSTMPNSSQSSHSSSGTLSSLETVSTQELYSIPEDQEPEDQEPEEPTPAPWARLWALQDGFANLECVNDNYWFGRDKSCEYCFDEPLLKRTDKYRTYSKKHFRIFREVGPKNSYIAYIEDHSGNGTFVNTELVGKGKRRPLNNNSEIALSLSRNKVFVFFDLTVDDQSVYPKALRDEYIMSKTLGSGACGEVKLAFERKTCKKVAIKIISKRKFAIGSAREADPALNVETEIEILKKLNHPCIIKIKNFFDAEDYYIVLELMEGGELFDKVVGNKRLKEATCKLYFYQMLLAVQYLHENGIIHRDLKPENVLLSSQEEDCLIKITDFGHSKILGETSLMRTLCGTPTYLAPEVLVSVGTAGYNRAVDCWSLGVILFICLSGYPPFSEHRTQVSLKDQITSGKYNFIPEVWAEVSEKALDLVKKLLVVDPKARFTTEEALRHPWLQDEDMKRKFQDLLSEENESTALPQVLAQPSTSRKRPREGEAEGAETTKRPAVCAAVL

[6] = biological target: Serine/threonine-protein kinase Chk2 (Homo sapiens) (UniProt O96017); conditions: at 10 µM
[7] = biological target: Casein kinase I isoform gamma-1 (Homo sapiens) (UniProt Q9HCP0); conditions: at 1 µM
Sequence of Casein kinase I isoform gamma-1 (Homo sapiens) (Q9HCP0 whole entry, looked up, canonical isoform): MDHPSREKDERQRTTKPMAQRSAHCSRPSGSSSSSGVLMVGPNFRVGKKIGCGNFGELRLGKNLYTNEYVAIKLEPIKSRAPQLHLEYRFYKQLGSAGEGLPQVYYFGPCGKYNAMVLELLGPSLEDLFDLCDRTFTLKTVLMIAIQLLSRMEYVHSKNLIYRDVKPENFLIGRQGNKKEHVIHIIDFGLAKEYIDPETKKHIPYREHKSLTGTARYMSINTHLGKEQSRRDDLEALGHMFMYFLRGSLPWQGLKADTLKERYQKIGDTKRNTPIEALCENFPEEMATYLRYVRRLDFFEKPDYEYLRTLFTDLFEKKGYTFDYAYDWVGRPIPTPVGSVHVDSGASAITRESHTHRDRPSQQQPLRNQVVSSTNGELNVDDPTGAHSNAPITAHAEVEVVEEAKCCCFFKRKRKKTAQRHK

[8] = biological target: Casein kinase I isoform gamma-1 (Homo sapiens) (UniProt Q9HCP0); conditions: at 10 µM
[9] = biological target: Casein kinase I isoform delta (Homo sapiens) (UniProt P48730); conditions: at 1 µM
Sequence of Casein kinase I isoform delta (Homo sapiens) (P48730 whole entry, looked up, canonical isoform): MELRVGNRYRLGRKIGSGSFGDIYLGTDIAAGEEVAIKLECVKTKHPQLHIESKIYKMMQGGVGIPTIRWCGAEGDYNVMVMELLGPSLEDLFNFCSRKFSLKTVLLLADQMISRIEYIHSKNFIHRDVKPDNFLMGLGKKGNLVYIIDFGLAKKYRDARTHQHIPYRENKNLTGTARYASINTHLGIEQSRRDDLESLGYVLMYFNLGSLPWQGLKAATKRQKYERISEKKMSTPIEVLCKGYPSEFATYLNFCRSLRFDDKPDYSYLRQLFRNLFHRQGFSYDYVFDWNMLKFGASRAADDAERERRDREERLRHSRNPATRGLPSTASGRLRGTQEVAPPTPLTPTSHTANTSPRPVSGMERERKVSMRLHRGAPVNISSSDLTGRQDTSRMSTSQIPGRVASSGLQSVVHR

[10] = biological target: Casein kinase I isoform delta (Homo sapiens) (UniProt P48730); conditions: at 10 µM

Structure (SMILES) | residual activity [1] | residual activity [2] | residual activity [3] | residual activity [4] | residual activity [5] | residual activity [6] | residual activity [7] | residual activity [8] | residual activity [9] | residual activity [10]
COc1cc2ncnc(Nc3ccc(Oc4ccccc4)cc3)c2cc1OC | 99% | 93% | 76% | 88% | 24% | 8% | 93% | 89% | 83% | 101%
Oc1c2ccccc2c2c3c(cccc13)N=N2 | 96% | 55% | 72% | 32% | 29% | 2% | 99% | 48% | 5% | 1%
Cc1nc(-c2ccccc2)c(-c2ccncc2)o1 | 111% | 98% | 102% | 98% | 91% | 72% | 111% | 82% | 44% | 8%
N#C/C(=C(\N)Sc1ccc(N)cc1)c1ccccc1C(F)(F)F | 81% | 96% | 90% | 86% | 94% | 81% | 103% | 87% | 87% | 82%
Oc1ccc(Nc2nc(-c3ccc(Cl)cc3)cs2)cc1 | 104% | 99% | 99% | 104% | 64% | 40% | 113% | 98% | 79% | 72%
COc1ccc(OC)c2c(=S)c3ccccc3[nH]c12 | 95% | 83% | 108% | 88% | 106% | 68% | 99% | 77% | 101% | 74%
CC[n+]1c(/C=C/N(C)c2ccccc2)n(-c2ccccc2)c2ccc(-c3nc4ccccc4s3)cc21 | 119% | 125% | 94% | 83% | 92% | 80% | 84% | 100% | 87% | 93%
COc1cc2ncnc(Nc3ccc(O)c(Br)c3)c2cc1OC | 91% | 41% | 80% | 70% | 46% | 11% | 90% | 41% | 81% | 38%
CCC(=O)Nc1ccc2ncnc(Nc3cccc(Br)c3)c2c1 | 102% | 86% | 85% | 87% | 95% | 87% | 87% | 95% | 97% | 100%
CO[C@@H]1[C@H](N(C)C(=O)c2ccccc2)C[C@H]2O[C@]1(C)n1c3ccccc3c3c4c(c5c6ccccc6n2c5c31)C(=O)NC4 | 70% | 58% | 59% | 65% | 79% | 54% | 66% | 49% | 80% | 69%
Cc1ccc(S(=O)(=O)/C=C/C#N)cc1 | 102% | 87% | 99% | 89% | 85% | 78% | 80% | 83% | 96% | 89%
CO[C@H]1[C@@H](OC)C[C@H](C)[C@@H](OC)C2=CC(=O)C=C(NC(=O)/C(C)=C/C=C/[C@H](OC)[C@@H](OC(N)=O)/C(C)=C/[C@@H]1C)C2=O | 100% | 83% | 96% | 87% | 91% | 89% | 91% | 94% | 90% | 81%
Oc1n[nH]c2nnc(-c3c(-c4ccccc4)nn4ccccc34)cc12 | 90% | 99% | 93% | 81% | 19% | 11% | 94% | 83% | 84% | 54%
O=C1NC(=O)c2c1c1c3ccccc3[nH]c1c1[nH]c3cc(Br)ccc3c21 | 82% | 76% | 77% | 47% | 33% | 30% | 104% | 88% | 92% | 90%
COc1cc2ncnc(Nc3ccc(NC(=O)c4ccccc4)cc3)c2cc1OC | 111% | 100% | 97% | 99% | 34% | 8% | 92% | 78% | 79% | 69%
O=C(O)c1ccc2c3c1cccc3c(=O)n1c3ccccc3nc21 | 75% | 30% | 99% | 94% | 86% | 38% | 99% | 65% | 87% | 58%
COc1cccc(-c2cc(=O)c3ccccc3o2)c1N | 104% | 108% | 104% | 90% | 85% | 72% | 95% | 88% | 102% | 87%
c1ccc2c(-c3ccncc3)c[nH]c2c1 | 67% | 20% | 89% | 80% | 86% | 100% | 96% | 95% | 85% | 81%

Structure (SMILES) | residual activity [1] | residual activity [2] | residual activity [3] | residual activity [4] | residual activity [5] | residual activity [6] | residual activity [7] | residual activity [8] | residual activity [9] | residual activity [10]
CCN(CC)CCCCN1c2ccccc2Oc2ccc(Cl)cc21 | 108% | 108% | 99% | 103% | 94% | 103% | 102% | 103% | 95% | 96%
Cn1cnc2cc3c(Nc4cccc(Br)c4)ncnc3cc21 | 108% | 93% | 95% | 92% | 89% | 56% | 84% | 81% | 87% | 64%
O=C1Nc2ccc(Br)cc2/C1=C\c1cc2c([nH]1)CCCC2 | 104% | 97% | 78% | 81% | 44% | 42% | – | – | – | –
COc1ccc(C(=O)Nc2sc3c(c2C(N)=O)CCCC3)cc1OC | 96% | 97% | 81% | 104% | 77% | 98% | 84% | 103% | 89% | 96%
N#CCCc1ccc2c(c1)-c1[nH]c3ccc([N+](=O)[O-])cc3c1CC(=O)N2 | 1% | 0% | 39% | 16% | 4% | 0% | – | – | – | –
O=C1c2ccccc2-[n+]2ccc3c([nH]c4ccccc43)c21 | 86% | 92% | 94% | 87% | 77% | 75% | 98% | 81% | 79% | 77%
O=C(Nc1cccc(Nc2nccc(Nc3cccc(C(F)(F)F)c3)n2)c1)C1CC1 | 89% | 79% | 72% | 77% | 81% | 48% | 93% | 94% | 82% | 78%
c1ccc(-c2n[nH]c3c2oc2ccccc23)cc1 | 88% | 78% | 86% | 89% | 85% | 57% | 87% | 73% | 75% | 33%
O=c1cc(-c2cccc3c2Sc2ccccc2S3)oc(N2CCOCC2)c1 | 100% | 89% | 97% | 94% | 106% | 87% | 101% | 43% | 92% | 44%
CN(C)c1ccc(/C=C2\C(=O)Nc3ccccc32)cc1 | 107% | 93% | 90% | 72% | 73% | 36% | 91% | 74% | 56% | 21%
Oc1ccc(-c2nc(-c3ccc(F)cc3)c(-c3ccncc3)[nH]2)cc1 | 94% | 65% | 103% | 92% | 89% | 68% | 82% | 59% | 7% | -1%
C[C@@H](N)[C@H]1CC[C@H](C(=O)Nc2ccncc2)CC1 | 97% | 57% | 107% | 104% | 103% | 97% | 102% | 99% | 103% | 110%
CC#CC(=O)Nc1cc2c(Nc3ccc(F)c(Cl)c3)ncnc2cn1 | 97% | 96% | 89% | 98% | 99% | 108% | 89% | 95% | 93% | 106%
Ic1cccc(CSc2nnc(-c3ccncc3)o2)c1 | 75% | 87% | 57% | 49% | 72% | 65% | 101% | 84% | 83% | 75%
CCOc1cc2ncnc(Nc3cccc(Br)c3)c2cc1OCC | 94% | 82% | 85% | 82% | 91% | 47% | 91% | 87% | 84% | 51%
O=C1NC(=O)/C(=C/c2ccc3c(c2)OC(F)(F)O3)S1 | 94% | 77% | 94% | 88% | 93% | 85% | 95% | 94% | 80% | 65%
Nc1n[nH]c2nnc(-c3c(-c4ccccc4)nn4ccccc34)cc12 | 98% | 92% | 90% | 82% | 98% | 78% | 94% | 84% | 60% | 17%

Reference: ChEMBL document CHEMBL2218924, “A broad activity screen in support of a chemogenomic map for kinase signalling research and drug discovery” (Biochem J, 2013)
